Data as given in PubChem BioAssay (NCI).
Compounds without any hit were thinned out: in the full panel of roughly 83,000, 20% have a hit.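 Method: cells in 96-well plates; compound added at one concentration; 48 h incubation; percent growth measured; values under 10 scored active.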 Values without a mark were called inactive. Calls of active or inactive are those of the source.

Tested on: MDA-MB-468 breast
Experiment: NCI-60 one-dose screen, 48 h (100 = growth as untreated, 0 = no growth, -100 = all killed)
Details: 10 µM unless noted

| SMILES | growth |
| --- | --- |
| CCCc1nc(C(C)(C)O)c(C(=O)O)n1Cc1ccc(-c2ccccc2-c2nn[nH]n2)cc1 | 112% |
| CS(=O)(=O)c1cccc(Nc2ncc3cc(-c4ccccc4Cl)ccc3n2)c1 | 13.1% |
| O=C1[C@H]2Cc3c([nH]c4ccccc34)[C@@H](c3ccc(Br)cc3)N2C(=O)CN1C1CCN(Cc2ccccc2)CC1 | -4.01% (active) |
| COc1ccc(CCNc2nc3c(c(=O)n(Cc4ccc(Br)cc4)c(=O)n3C)n2C)cc1OC | 109% |
| Cc1ccc2c(c1)C13C(=C2Br)CCCN1C(=O)c1ccccc13 (configuration not stated) | 69.8% |
| Cc1ccc(C2CC(c3cccc(Nc4ccncc4)c3)=NN2c2ccccc2)cc1 (configuration not stated) | -78.5% (active) |
| CCC(/C=C\C(C)=O)CC | 102% |
| COc1ccc(C(=O)/C=C/c2cc(-c3ccc4c(c3)OCO4)n[nH]2)cc1OC | 28.2% |
| NC(=O)NC1(C(=O)O)CCCC1 | 119% |
| Cc1cccc2c3c(sc12)C(c1ccc(Cl)cc1)C(C#N)=C(/N=C/c1ccc(Cl)cc1)O3 (configuration not stated) | 10.9% |
| CSc1nc(N)c2c(n1)NC(c1ccccc1)C1CCc3ccccc3C1=N2 (configuration not stated) | 76.4% |
| CCOC(=O)C1=C(C)NC(C)=C(C(=O)OCC)C1c1cc(Br)c(O)c(OC)c1 | 20.4% |
| COc1ccc(CC(=O)Nc2nn3c(-c4cc(C(F)(F)F)cc(C(F)(F)F)c4)nnc3s2)cc1 | 48.4% |
| COc1ccc2c3c(ccc2c1)C(=O)/C(=C\O)CC3 | 111% |
| COc1ccc(/C=C/C(=O)c2cccc(B(O)O)c2)cc1O | 34.9% |
| O=C(Nc1ccccc1)Nc1ccc(Nc2ncnc3sc4c(c23)CCCC4)cc1 | 96.9% |
| COc1ccc2nc3cc(Cl)ccc3c(NCCCNCCO)c2c1 | -34.1% (active) |
| CCNCCNc1cc(-c2ccc(C(F)(F)F)cc2)c(C#N)c2nc3cc(Cl)c(Cl)cc3n12 | -82% (active) |
| COc1ccc(/C=N/NC(=O)c2cnn3c2NC(c2ccccc2)C3)cc1OC1CCCC1 (configuration not stated) | 91.1% |
| O=C(/C=C/c1cn(-c2ccccc2)nc1-c1ccccc1)CCC(=O)NO | 101% |
| O=C(O)c1ccccc1Cc1ccc2c(c1)CCCC2 | 99.6% |

| SMILES | growth |
| --- | --- |
| CCN1C(=O)N(CC)C2SC(N/N=C/c3ccc(OC)cc3)=NC21 (configuration not stated) | 32.2% |
| CC(=O)O[C@H]1CC[C@]2(C)C3=C(C(=O)C[C@H]2C1(C)C)[C@]1(C)CC[C@H]([C@H](C)CCC(=O)O)[C@@]1(C)CC3=O | 113% |
| c1cc(OCCN2CCCCCC2)ccc1CNc1ccc2nc(CCC3CCCCC3)[nH]c2c1 | 58.2% |
| CCOC(=O)n1cc(-c2nonc2-c2cn(C(=O)OCC)c3ccc(Br)cc23)c2ccccc21 | 85.9% |
| COc1cccc(-c2nc3occn3c2-c2ccnc(NCCCNS(=O)(=O)c3cccc(F)c3)n2)c1 | 65.4% |
| O=C(Nc1cccc(Cl)c1)Oc1c(Br)c(Br)c(Br)c(Br)c1Br | 94.1% |
| CN1C(=O)N(c2ccccc2)C2N=C(N/N=C/c3ccccc3)SC21 (configuration not stated) | -11.5% (active) |
| CC1CCC2C(C)(C)C3CC12CC1OC13C (configuration not stated) | 99.8% |
| Cn1c2c(Cl)c(Cl)ccc2c2cc(N)[nH]c(=O)c21 | 88.9% |
| COc1cc(NCCN=C(N)NC(N)=NC(C)C)c2ncccc2c1 | -46.5% (active) |
| Cc1ccc(-c2csc(NC(=O)CCCCl)n2)cc1 | 93.3% |
| COC12CC(=O)C(C(C)=O)=C(O)C1(C)c1c(O)c(C)c(O)c(C(C)=O)c1O2 (configuration not stated) | 68.9% |
| O=C(Nc1ccc(Oc2ccc(Nc3nc4ccccc4s3)cc2)cc1)Nc1ccc(Cl)c(Cl)c1 | 8.01% (active) |
| N#CCNc1ccccc1N | 108% |
| CN(C)c1ccc(/C=N/NC(=O)COc2cc(=O)n(C)c3ccccc23)cc1 | 105% |
| C/C(=N\Nc1nc(C)cs1)c1cc2ccccc2o1 | 82.6% |
| COc1ccc(C(=S)N2CCN(c3ccccc3Cl)CC2)cc1OC | 92.1% |
| CC(=O)Cc1nsc(NC(=O)c2cc(-c3cc(Cl)cc(Cl)c3)oc2C)n1 | 97.6% |
| Cc1cc(C(=O)Nc2cc(Oc3ccc4nc(NC(=O)C5CC5)cn4n3)ccc2C)n(C)n1 | 21% |
| COc1ccc(C2C=C(c3ccc(Cl)c(Cl)c3)N=C3SC(C)=CN32)cc1OC (configuration not stated) | 53.1% |
| Cc1cc(-c2ccc(N=Nc3c(C)nn(-c4ccc(S(=O)(=O)O)cc4)c3O)c(C)c2)ccc1N=Nc1ccc(O)c(C(=O)O)c1 | 113% |
